Screens from PubChem BioAssay.
TDP43 rescue – inhibitors of TDP-43 toxicity in yeast | TDP-43 expressing yeast growth rescue, BacTiter-Glo, 24 h | Potency, µM (titrated, usually from 46.1 µM), for inactives: at the top dose growth rescue (activation), hits mostly activators | 410,000 compounds, 1.8% hits | AID 652104; note: % of control where 0% means no effect; nearly all actives have a fitted effect of over 50% in size
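Galactose-induced TDP-43 yeast, OD600=0.02, compound pinned; 24 hr, 30 deg C; BacTiter-Glo luminescence for growth. Inhibitors of TDP-43 toxicity read as activators.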
Abeta rescue – restores growth of yeast expressing A-beta42 peptide; yeast expressing A-beta42, growth rescue, OD600, 48 h; response scale: 0% DMSO, 100% iron-clioquinol control; Potency, µM (titrated, usually from 46.1 µM), usual class: activators; 410,000 compounds, 0.063% hits; AID 1347071; note: nearly all actives have a fitted effect of over 55% in size
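Yeast A-beta toxicity model in growth medium with pinned compounds, 48 h at 30 C; growth read as absorbance at 600 nm. Normalized to FeCl3/clioquinol equimolar mix (positive) and DMSO (negative).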
aSyn rescue – alpha-synuclein toxicity inhibition in yeast. AID 652106. Yeast expressing alpha-synuclein, growth rescue, BacTiter-Glo, 24 h. 370,000 compounds, 0.14% hits. Potency, µM (titrated, usually from 46.1 µM), inactives show at the top dose growth rescue (activation), most hits filed as activators; note: % of control where 0% means no effect; nearly all actives have a fitted effect of over 65% in size
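Rescue of yeast growth: cells expressing toxic alpha-synuclein, induced in galactose at OD600 0.02, incubated with compound 24 h at 30 C. ATP luminescence quantified growth; inhibitors of toxicity appear as activators.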
FUS suppressor – suppressors of FUS proteinopathy in yeast | S. cerevisiae FUS-expressing, growth rescue, OD600, 24 h | 390,000 compounds, 0.24% hits | Potency, µM (titrated, usually from 76.6 µM), most hits filed as activators;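 note: plate controls were DMSO vehicle for no effect and reference control for full effect; nearly all actives have a fitted effect of over 55% in size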
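Toxicity suppression screen in FUS-yeast. Cells induced with 2% galactose, starting OD 0.005, treated 24hr at 30C with compounds at multiple final concentrations; growth by OD600.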
Starred values were filed as active, the others as inactive; i = inactive; u = inconclusive; x = no result shown; [ ] = remark or other dose. This is a sample that favours compounds with a hit; in the whole collection about 2.1% have one here. Calls come from the whole dose curve; as a rule, active = well fitted curve in the direction sought with a large enough effect; inconclusive = small, poorly fitted or top-dose-only effect, or another doubt; inactive = no such curve, though single readings can be large; an effect the other way counts as inactive or inconclusive. Potency is the fitted concentration of half-maximal effect.

SMILES	TDP43 rescue	Abeta rescue	aSyn rescue	FUS suppressor
COc1ccc(-c2c(C)nn3c(C)cc(C)nc23)cc1	14µM*	i	-6%	i
CSc1nc2ccc(NS(=O)(=O)c3c(Cl)cccc3Cl)cc2s1	10µM*	i	24%	x
Cc1oc2ncn(CC(C)C)c(=O)c2c1C(=O)NCCc1ccc(Cl)cc1	27%	i	x	i
Cc1cc(C)c(NC(=O)CCCn2c(C)c3cnn(-c4ccccc4)c(=O)c3c2C)c(C)c1	0%	i	x	i
COc1ccc2c(c1)CCCN2C(=O)C1CCCN(S(=O)(=O)c2cccc3cccnc23)C1 (stereo unspecified)	x	x	x	i
COc1ccc(NC(=O)COC(=O)c2ccc(OCc3c(C)noc3C)cc2)cc1OC	14%	i	10%	i
COc1cc(C(=O)OCC(=O)Nc2ccc3c(c2)OC(F)(F)O3)ccc1OCc1c(C)noc1C	35µM*	i	1%	i
COc1ccc([N+](=O)[O-])cc1NC(=O)C(C)Sc1ccc(C)cc1 (stereo unspecified)	13µM*	i	9%	x
Cc1ccc(C)c2c1cc(C)c1nnc(SCc3ccccn3)n12	11µM*	i	x	i
O=C(NCCc1csc(-c2cccc(F)c2)n1)c1ccccc1C(F)(F)F	18µM*	i	x	i
CN(C)C(=O)c1ccc(NC(=O)c2ccc(-c3ccc(Cl)cc3)o2)cc1	u	i	-8%	x
Cc1ccc2c(c1)C(=O)N1[C@H]3c4cc(Cl)ccc4OC[C@@H]3[C@H](c3ccccc3)[C@]1(C)C(=O)N2	-15%	i	-13%	i
CC(C)Oc1ccc(/C=C/C(=O)NCC2COc3ccccc3O2)cc1 (stereo unspecified)	18µM*	u	2%	i
CCS(=O)(=O)n1nc(-c2ccco2)nc1SC	10%	i	-17%	i
O=C(Nc1ccc(F)cc1)c1ccccc1Oc1ccc(C(F)(F)F)cc1[N+](=O)[O-]	22µM*	i	14µM*	x
Cc1nc2ccc(S(=O)(=O)NCC(=O)NCc3ccccc3C)cc2s1	x	x	x	i
Cc1c(NS(=O)(=O)c2ccccc2)cc(Cl)c(O)c1C	10µM*	i	6%	x
CCNC(=O)n1nccc1C(C)Oc1ccccc1 (stereo unspecified)	11µM*	i	1%	i
CC(=O)Nc1ccc(NC(=O)CSc2nc3ccccc3nc2N2CCCCC2)cc1	4%	i	6%	i
Cc1c(C(=O)NCc2cccc([N+](=O)[O-])c2)sc(=O)n1Cc1cccc(F)c1	18µM*	i	6%	i
CCCNC(=S)Nc1cccc(C(F)(F)F)c1	-15%	i	-3%	i
Clc1ccc(-c2nc3ccc(Cl)cn3c2Cc2cccc(Cl)c2)cc1	25µM*	i	-1%	u
COc1ccc(CC(=O)Nc2c(C(N)=O)oc3ccccc23)cc1OC	-5%	i	6%	i
Cc1ccc(Cl)cc1N1CCN(C(=O)c2ccc3nc(N4CCC(C)CC4)sc3c2)CC1	3%	i	x	u
O=C(Nc1cccc(-c2csc(Nc3cccc(C(F)(F)F)c3)n2)c1)c1ccccc1	18µM*	i	-23%	i
SMILES	TDP43 rescue	Abeta rescue	aSyn rescue	FUS suppressor
CCN(CC)CC(=O)c1c(C)n(C)c2ccc(OC)cc12	x	x	0%	x
COc1cc(/C=C/c2nc(N)nc(-c3ccccc3O)n2)cc(OC)c1OC	-9%	i	-1%	i
COc1ccc(C2=CC(=O)C[C@H](c3ccc(F)cc3)C2)cc1OC	22µM*	i	0%	i
O=S(=O)(c1cccs1)N1CCN(c2nc(-c3cccs3)nc3ccccc23)CC1	x	x	1%	x
COc1ccc(CN(CC2CCC(C(=O)O)CC2)C(=S)Nc2cc(C)ccc2C)cc1 (stereo unspecified)	22µM*	i	10%	i
CC(=O)Nc1ccc(S(=O)(=O)Nc2nc3ccccc3nc2N2CCOCC2)cc1	12%	i	-4%	i
Cc1ccnc(Nc2nc(-c3ccc(O)cc3O)cs2)c1	16µM*	i	10%	i
COc1ccc2c(C)c(CCC(=O)NCCc3ccc(Cl)cc3)c(=O)oc2c1	22µM*	i	x	i
COc1ccc(N(C(=O)c2snc(C(N)=O)c2N)C(C(=O)NCc2ccccc2)c2ccc(O)cc2)cc1OC (stereo unspecified)	-3%	i	0%	u
Cc1cc(C)c2c(c1)-c1cc(C)nn1C(c1ccc3c(c1)OCO3)N2 (stereo unspecified)	18µM*	i	11%	i
CC(Oc1ccccc1)c1ccnn1S(=O)(=O)c1ccccc1 (stereo unspecified)	14%	i	-6%	i
